Experimental data reported in PubChem BioAssay AID1490 (National Center for Advancing Translational Sciences (NCATS), 2009).
Among all 310,000 compounds or so, about 11,000 (3.5%) were called active. Another 4% or so got no clear call; they are omitted. For the sample, actives were picked, then their nearest neighbours and some compounds at random. Unmarked numbers belong to inactive results. Calls follow the shape of the dose curve; as a rule, active = well fitted inhibition curve with a large enough effect; inconclusive = small, poorly fitted or top-dose-only effect, or another doubt; inactive = no such curve, though single readings can be large or run the other way. Non-standard residues stand in square brackets, D forms with d. Residues, ends and D or L forms follow the SMILES beside them. Groups on a side chain read outwards from the residue. *: point of attachment. X1 = CCC(C)C(N)C1=NC(C(=O)*)CS1; Orn = NCCC[CH](N)C(=O)O
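Also: the enzyme is Sfp with the accession as filed and its product quenches rhodamine fluorescence.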
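For largest response in the series, negative = inhibition in this document: 0% = enzyme reaction without inhibitor and -100% = no enzyme wells.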
Potency is read from the fitted curve at half-maximal effect.

The compounds below were run against 4'-phosphopantetheinyl transferase ffp (Bacillus subtilis) (UniProt Q9F4F7) (assay: qHTS Assay for Inhibitors of Bacillus subtilis Sfp phosphopantetheinyl transferase (PPTase)). Settings: Biochemical Sfp PPTase activity.
Outline: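 Compounds were incubated with enzyme (final 15 nM) for 15 min at room temperature before substrate addition started the reaction. Fluorescence at 525 nm excitation, 598 nm emission was recorded immediately and after 30 minutes.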
With `CCc1ccccc1N(CC(=O)NCCSCc1ccco1)S(C)(=O)=O` the Potency was 17.8 µM (active). For `CSc1ccccc1NC(=O)c1cc(C2CC2)on1`, the Potency was 17.8 µM (active). For `Cc1cc(S(=O)(=O)NCC(C)C)ccc1OCC(=O)NC1CC1`, the largest response in the series, negative = inhibition was 18.8%. Work on `CC1CCN(C(=O)c2ccc3c(c2)NC(=O)CN3)CC1` yielded a largest response in the series, negative = inhibition of 6.69%. Work on `COc1ccc(CCNC(=O)c2nnc(CS(=O)(=O)c3ccccc3)o2)cc1OC` yielded a largest response in the series, negative = inhibition of 9.29%. Compound `COc1ccc(OC)c(CCNC(=O)c2nn(C)c3c2CS(=O)(=O)c2ccccc2-3)c1` has a largest response in the series, negative = inhibition of 15.7%. In the case of `CCOc1ccc2[nH]c(=O)c(CN(CCCO)S(=O)(=O)c3ccc(F)cc3)cc2c1`, the largest response in the series, negative = inhibition is reported as 2.06%. In the case of `Cc1cccc(C(=O)OC(C)CN2CCCC2)c1` (stereo unspecified), the largest response in the series, negative = inhibition is reported as 6.65%. With `Fc1ccccc1Cn1cnc(NC(=S)NCCc2ccccc2)n1` the largest response in the series, negative = inhibition was -24.4%. `O=C(COC(=O)C12CC3CC(CC(C3)C1)C2)NCc1ccco1` was tested, and the largest response in the series, negative = inhibition was -10.5%. With `S=c1[nH]c(-c2cccs2)cn1-c1ccccc1` the Potency was 15.8 µM (active). `CNC(=O)C(=O)N/N=C/c1ccccn1` was tested, and the Potency was 79.4 µM (active). `COc1ccc(CCN2C(=O)C3CC=C(C)CC3C2=O)cc1OC` (stereo unspecified) gave a largest response in the series, negative = inhibition of 7.59%. `CCC(C)C(N)C1=NC(C(=O)NC(CC(C)C)C(=O)NC(CCC(=O)O)C(=O)NC(C(=O)NCCCCC2NC(=O)C(CC(N)=O)NC(=O)C(CC(=O)O)NC(=O)C(Cc3cnc[nH]3)NC(=O)C(Cc3ccccc3)NC(=O)C(C(C)CC)NC(=O)C(CCCN)NC2=O)C(C)CC)CS1` (stereo not drawn) (cyclo(DNK([Ile-Glu-Leu-X1])[Orn]IFH); configuration not given here) was tested, and the largest response in the series, negative = inhibition was -53.6%. For `COc1cc(C(=S)NCc2ccccc2)cc(Br)c1O`, the Potency was 8.91 µM (active). With `O=C(NCCS(=O)(=O)N1CCN(c2ccccc2F)CC1)c1ccc(Br)o1` the largest response in the series, negative = inhibition was 27.4%. In the case of `CCOc1ccc(N2C(=O)/C(=C/c3ccc(C)o3)N(C)C2=S)cc1`, the Potency is reported as 3.98 µM (active). Compound `Cc1ccc(OC(=O)c2c(C)nn(-c3ccccc3)c2C)cc1` has a largest response in the series, negative = inhibition of -5.58%. `CCCCC/C=C\C[C@H](O)/C=C/C=C/C=C/[C@@H](O)CCCC(=O)O` was tested, and the largest response in the series, negative = inhibition was 6.53%. `CC1CCN(CC(=O)Nc2nccs2)CC1` gave a largest response in the series, negative = inhibition of 6.83%. Work on `O=S(=O)(c1ccc(Cl)cc1)c1nc(-c2ccco2)oc1N1CCCCC1` yielded a largest response in the series, negative = inhibition of -3.63%. Work on `Cc1cc([N+](=O)[O-])ccc1NC(=O)c1ccc(NC(=O)C(C)C)cc1` yielded a largest response in the series, negative = inhibition of 6.44%. Work on `CCOC(=O)C1CN(S(=O)(=O)c2ccc(OC)cc2)c2cc(Cl)ccc2O1` (stereo unspecified) yielded a largest response in the series, negative = inhibition of 3.4%. For `COc1ccc(C(=O)Nc2cc(C)c(NC(=O)c3ccccc3OC)cn2)cc1`, the largest response in the series, negative = inhibition was -0.964%. `O=C(NCc1ccc2c(c1)OCO2)C(=O)NCC1OCCN1S(=O)(=O)c1ccc(F)cc1` (stereo unspecified) showed a largest response in the series, negative = inhibition of 4.15%. `CCCCc1nnc(NC(=O)CSc2nc(C)cc(=O)[nH]2)s1` gave a largest response in the series, negative = inhibition of 9.76%. Work on `Cc1ccc(N(Cc2ccccc2O)C(=O)c2ccccc2F)cc1` yielded a largest response in the series, negative = inhibition of 8.31%. Work on `C=CCn1cnc2scc(-c3ccccc3)c2c1=O` yielded a largest response in the series, negative = inhibition of 10.8%. `Cc1cc2[nH]ncc2cc1NC(=S)NC(=O)c1ccccc1` gave a largest response in the series, negative = inhibition of 1.08%. `CN(CCO)c1ccc(/C=N/Nc2nncc3ccccc23)cc1` was tested, and the largest response in the series, negative = inhibition was 6.72%. `COC(=O)C1=C(C)N(c2ccc(Br)cc2)C(=O)/C1=C\c1ccco1` showed a largest response in the series, negative = inhibition of -29.4%. Work on `CC(=N\NC(=O)c1cc(Br)ccc1O)/C(=N/O)C(=O)Nc1ccccc1` yielded a largest response in the series, negative = inhibition of 16.6%. `CS(=O)(=O)n1nc(-c2ccco2)nc1N` gave a largest response in the series, negative = inhibition of 23.7%. `CN1CCN(C(=O)c2cnn(-c3ccccc3)c2NC(=O)c2ccc([N+](=O)[O-])cc2)CC1` gave a largest response in the series, negative = inhibition of 1.55%. For `CC1CC(C)CN(C(=O)C2CC(=O)N(c3ccc(F)cc3)C2)C1` (stereo unspecified), the largest response in the series, negative = inhibition was 0.935%. Work on `C#CCC(C(=O)OC)(C(=O)OC)C(C[N+](=O)[O-])c1ccccc1` (stereo unspecified) yielded a largest response in the series, negative = inhibition of -5.44%. With `CCC(CC)c1nnc(NC(=O)/C=C/c2ccco2)s1` the Potency was 56.2 µM (active). For `c1ccc(COc2ccccc2CNCc2cccnc2)cc1`, the Potency was 56.2 µM (active). Work on `O=C1c2ccccc2C(=O)N1c1cccc2ccccc12` yielded a largest response in the series, negative = inhibition of 4.99%. For `COc1cccc(NC(=S)NCc2ccco2)c1`, the largest response in the series, negative = inhibition was 16.1%. `CN(C(=O)COC(=O)c1nc(Cl)ccc1Cl)C1CCS(=O)(=O)C1` (stereo unspecified) was tested, and the largest response in the series, negative = inhibition was 11%. `Cc1ccc(C)c(S(=O)(=O)N2CCCOC2CNC(=O)C(=O)NC2CCCCC2)c1` (stereo unspecified) was tested, and the largest response in the series, negative = inhibition was 11.5%. With `CC(C)[C@H](NC(=O)N1c2ccccc2NC(=O)[C@@H]1C(C)C)C(=O)N[C@H](C(=O)O)c1ccccc1` the largest response in the series, negative = inhibition was 21%. `COc1cccc(C(=O)Nc2nnc(S(=O)(=O)N3CCCCC3)s2)c1` was tested, and the largest response in the series, negative = inhibition was 6.22%. For `Cc1cc(-c2n[nH]c(=S)n2/N=C/C(Br)=C/c2ccccc2)n[nH]1`, the Potency was 39.8 µM (active). Compound `Cc1ccc(CNC(=O)[C@@H](NC(=O)Cc2ccccc2)C(C)C)cc1` has a largest response in the series, negative = inhibition of 19.7%. `CSc1c(SCc2ccccc2)cnn(Cc2ccccc2)c1=O` was tested, and the Potency was 44.7 µM (active). For `c1nc(COc2nsnc2N2CCOCC2)cs1`, the largest response in the series, negative = inhibition was 0.0907%. `O=C1/C(=C/c2ccc3c(c2)OCO3)Oc2cc(OCC(=O)N3CC(O)C[C@H]3C(=O)O)ccc21` (stereo partly specified) gave a largest response in the series, negative = inhibition of 2.62%. With `CCOc1ccc2nc(NCCNC(=O)C(C)(C)C)c(C)cc2c1` the largest response in the series, negative = inhibition was 17.3%. `Cc1nnc(N/N=C/c2cccs2)[nH]c1=O` was tested, and the Potency was 89.1 µM (active). `COC(=O)c1ccc(OC(=O)c2cnccn2)cc1` showed a largest response in the series, negative = inhibition of -8.15%. For `CCC(=O)c1cn(CCOc2ccccc2OC)c2ccccc12`, the largest response in the series, negative = inhibition was 2.97%. `COc1ccc(CCNC(=O)NS(=O)(=O)c2ccc(C)cc2)cc1OC` showed a largest response in the series, negative = inhibition of 17.5%. `COC(=O)C(NS(=O)(=O)c1ccc(F)cc1)c1ccccc1` (stereo unspecified) was tested, and the largest response in the series, negative = inhibition was 16.1%. `CC(NC(=O)COc1ccc(-c2ccccc2)cc1)C1CCCO1` (stereo unspecified) was tested, and the largest response in the series, negative = inhibition was -4.17%.
